Assay results taken from PubChem BioAssay (Tox21).
Where “and” joins values, the source holds several entries; their conditions need not be identical. Identical values can stand only once. Records with an inconclusive call do not appear. Calls of active or inactive are those of the source. Unless noted, the call rests on the fitted dose curve; in most records, active means well fitted curve in the direction sought with a large enough effect in the repeat runs; inconclusive means weak or mixed curves; inactive means no such curve, though single readings can be large; an effect the other way counts as inactive or inconclusive.

Experiments:
[1] = qHTS assay to identify small molecule agonists of the hypoxia (HIF-1) signaling pathway - cell viability counter screen (AID 1224844; calls by dose curve; further: nearly all actives have a fitted effect of over 50% in size; further: potency means the concentration at half of the fitted maximal effect)
Procedure, shortened: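 HRE-bla ME-180 cells, 2,000/well in 0.5% dialyzed FBS medium, treated 17 h at 37C with compounds. Viability read in the same wells as the bla reporter, by CellTiter-Glo luminescence after 30 min at room temperature.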

[2] = qHTS assay to identify small molecule agonists of H2AX (AID 1224845; active means well fitted activation curve with a large enough effect in the signal ratio in the repeat runs, not every such curve was filed as active; the % refers to the signal ratio; further: potency means the concentration at half of the fitted maximal effect)
Procedure, shortened: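 Phospho-H2AX Ser139 measured by HTRF (ex 320 nm; em 665 and 620 nm) after 24 hr antibody incubation. Compounds, 15 concentrations, 0.76% DMSO, were applied to CHO-K1 cells for 3hr at 37C before lysis.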

[3] = qHTS assay to identify small molecule agonists of the hypoxia (HIF-1) signaling pathway (AID 1224846; active means well fitted activation curve with a large enough effect in the signal ratio in the repeat runs, not every such curve was filed as active; the % refers to the signal ratio)
Procedure, shortened: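 HRE-bla ME-180 beta-lactamase reporter cells in medium with 0.5% dialyzed FBS, pre-incubated 5 h then exposed to compounds 17 h at 37C, 5% CO2; reporter induction read with CCF4-AM FRET substrate.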

[4] = qHTS assay to identify small molecule antagonists of the estrogen related receptor (ERR) signaling pathway from Tox21 library (AID 1224848); further: nearly all actives have a fitted effect of over 50% in size; further: potency means the concentration at half of the fitted maximal effect
Procedure, shortened: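 Reading was by luminescence 30 min after ONE-Glo addition. Before that, ERR cells at 2,000 per well had rested 6 h at 37 C/5% CO2 and then received pin-tooled compounds in DMSO for 18 h at 37 C.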

[5] = qHTS assay to identify small molecule agonists of the estrogen related receptor (ERR) signaling pathway from Tox21 library (AID 1224849; calls by dose curve; further: nearly all actives have a fitted effect of over 15% in size); settings: ERR reporter cell line, ONE-Glo luciferase, 18 h
Procedure, shortened: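 ERR reporter cells (NTP line) pre-incubated 6 hours at 37 C, then exposed to compounds for 18 hours at 37 C. ONE-Glo luciferase luminescence was read after 30 minutes at room temperature.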

[6] = qHTS RealTime-Glo MT Cell Viability Assay in HepG2 cells - 24 hour (AID 1224867); further: nearly all actives have a fitted effect of over 50% in size; further: potency means the concentration at half of the fitted maximal effect
Procedure, shortened: (§1)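 Luminescence read-out: viable HepG2 cells reduce a prosubstrate to a NanoLuc substrate, giving a signal proportional to live cell number. Reads taken at 0, 8, 16, 24, 32 and 40 h of compound exposure at 37 C.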

[7] = qHTS RealTime-Glo MT Cell Viability Assay in HepG2 cells - 40 hour (AID 1224870); further: nearly all actives have a fitted effect of over 50% in size; further: potency means the concentration at half of the fitted maximal effect
Procedure, shortened: (§2)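 Real-time viability: cells seeded at 600 per well together with NanoLuc and cell-permeant prosubstrate, compounds added after 5 h incubation. Luminescence tracked at 0, 8, 16, 24, 32 and 40 h of exposure.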

[8] = A CellTox Green Cytotoxicity Assay to monitor cytotoxicity in HEK293 cells - 40 hour (AID 1224871); further: nearly all actives have a fitted effect of over 45% in size; further: potency means the concentration at half of the fitted maximal effect
Procedure, shortened: (§3)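 HEK293 cells, 600/well, were preincubated 5 hours and then exposed to compounds at 37 C for up to 40 hours. A cell-impermeant cyanine dye staining dead-cell DNA was read by fluorescence at 0, 8, 16, 24, 32 and 40 h time points.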

[9] = qHTS RealTime-Glo MT Cell Viability Assay in HepG2 cells - 8 hour (AID 1224873); further: nearly all actives have a fitted effect of over 55% in size
Procedure, shortened: as §2

[10] = A CellTox Green Cytotoxicity Assay to monitor cytotoxicity in HEK293 cells - 24 hour (AID 1224875); further: nearly all actives have a fitted effect of over 45% in size; further: potency means the concentration at half of the fitted maximal effect
Procedure, shortened: as §3

[11] = A CellTox Green Cytotoxicity Assay to monitor cytotoxicity in HepG2 cells - 16 hour (AID 1224876); further: nearly all actives have a fitted effect of over 45% in size; further: potency means the concentration at half of the fitted maximal effect
Procedure, shortened: (§4)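 HepG2 cells, 600/well, preincubated 5 h with CellTox Green dye, then exposed to Tox21 compounds in DMSO at 37 C for up to 40 h. Dead-cell DNA fluorescence read at the indicated time point.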

[12] = A CellTox Green Cytotoxicity Assay to monitor cytotoxicity in HepG2 cells - 24 hour (AID 1224878); further: nearly all actives have a fitted effect of over 45% in size; further: potency means the concentration at half of the fitted maximal effect
Procedure, shortened: as §4

[13] = A CellTox Green Cytotoxicity Assay to monitor cytotoxicity in HepG2 cells - 40 hour (AID 1224879); further: nearly all actives have a fitted effect of over 40% in size; further: potency means the concentration at half of the fitted maximal effect
Procedure, shortened: as §4

[14] = qHTS RealTime-Glo MT Cell Viability Assay in HEK293 cells - 0 hour (AID 1224880)
Procedure, shortened: (§5)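 600 cells/well were plated with the nonlytic NanoLuc/prosubstrate reagent, pre-incubated 5 h, then given 23 nL of compound in DMSO. Incubation at 37 C for 40 h, with luminescence from viable-cell-reduced substrate read repeatedly from 0 h.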

[15] = qHTS assay to identify small molecule agonists of H2AX - cell viability counter screen (AID 1224847; calls by dose curve; further: nearly all actives have a fitted effect of over 30% in size; further: potency means the concentration at half of the fitted maximal effect)
Procedure, shortened: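 Counter-screen for viability: CellTiter-Glo ATP luminescence read after 3 h compound treatment (15-point titration, 0.76% DMSO final) of CHO-K1 cells at 37C, with 30 min room-temperature reagent incubation.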

[16] = qHTS RealTime-Glo MT Cell Viability Assay in HEK293 cells - 32 hour (AID 1224868); further: nearly all actives have a fitted effect of over 50% in size; further: potency means the concentration at half of the fitted maximal effect
Procedure, shortened: (§6)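 Nonlytic real-time viability readout: viable cells convert prosubstrate to NanoLuc substrate, giving luminescence proportional to live cell number. HEK293, 600 cells/well, compound added after 5 h, continuous culture at 37 C.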

[17] = A CellTox Green Cytotoxicity Assay to monitor cytotoxicity in HEK293 cells - 0 hour (AID 1224869); further: nearly all actives have a fitted effect of over 50% in size
Procedure, shortened: as §3

[18] = qHTS RealTime-Glo MT Cell Viability Assay in HEK293 cells - 16 hour (AID 1224872); further: nearly all actives have a fitted effect of over 50% in size; further: potency means the concentration at half of the fitted maximal effect
Procedure, shortened: as §6

[19] = qHTS RealTime-Glo MT Cell Viability Assay in HEK293 cells - 40 hour (AID 1224874); settings: RealTime-Glo luminescence; max response: active compounds read low; further: nearly all actives have a fitted effect of over 50% in size; further: potency means the concentration at half of the fitted maximal effect
Procedure, shortened: as §5

[20] = qHTS RealTime-Glo MT Cell Viability Assay in HepG2 cells - 32 hour (AID 1224877); further: nearly all actives have a fitted effect of over 55% in size; further: potency means the concentration at half of the fitted maximal effect
Procedure, shortened: as §1

[21] = at 92.4 µM (top of the series) unless noted
On the % scale 0 is the no-effect control and ±100 the full control effect.

CCC1OCC(COc2ccc(Oc3ccccc3)cc2)O1 (stereo not given)
active: activity change, positive = activation [5, 21] -1.58%
inactive: Potency [1] | Potency [2] | Potency [3] | Potency [4] | Potency [6] | Potency [7] | Potency [8] | Potency [9] | Potency [10] | Potency [11] | Potency [12] | Potency [13] | Potency [14]

Cc1nc(-c2ccc3c(c2)CCN(CCC2CCC(NC(=O)/C=C/c4ccc(F)cc4)CC2)CC3)no1 (stereo not given)
inactive: Potency [1] | Potency [2] | Potency [3] | Potency [15] | Potency [6] | Potency [7] | Potency [9] | Potency [10] | Potency [14]

COc1cc(-c2ccc(N=C=O)c(OC)c2)ccc1N=C=O
inactive: Potency [1] | Potency [2] | Potency [15] | Potency [4] | activity change, positive = activation [5, 21] -0.106% [at 42.5 µM] | Potency [6] | Potency [16] | Potency [17] | Potency [7] | Potency [8] | Potency [18] | Potency [9] | max response [19] -10% | Potency [10] | Potency [11] | Potency [13] | Potency [14]

O=C(Oc1ccccc1)c1ccccc1C(=O)Oc1ccccc1
inactive: Potency [1] | Potency [2] | Potency [3] | Potency [6] | Potency [16] | Potency [17] | Potency [7] | Potency [8] | Potency [18] | max response [19] -2.84% | Potency [10] | Potency [20] | Potency [12] | Potency [13] | Potency [14]

CCCCN(CCCC)C(=O)N(CCCC)CCCC
inactive: Potency [1] | Potency [2] | Potency [3] | Potency [6] | Potency [16] | Potency [17] | Potency [7] | Potency [8] | Potency [18] | Potency [9] | max response [19] -2.17% | Potency [10] | Potency [11] | Potency [20] | Potency [13] | Potency [14]

Cc1c(C)c2c(c(C)c1O)CCC(C)(COc1ccc(CC3SC(=O)NC3=O)cc1)O2 (stereo not given)
active: Potency [18] 43.6 µM | Potency [19] 43.6 µM
inactive: Potency [1] | Potency [2] | Potency [3] | Potency [15] | Potency [6] | Potency [17] | Potency [7] | Potency [8] | Potency [9] | Potency [10] | Potency [11] | Potency [20] | Potency [12] | Potency [13] | Potency [14]

CC(C)(C)NC(=O)[C@@H]1C[C@@H]2CCCC[C@@H]2CN1C[C@@H](O)[C@H](Cc1ccccc1)NC(=O)[C@H](CC(N)=O)NC(=O)c1ccc2ccccc2n1
active: Potency [1] 55.7 µM | Potency [2] 51.2 µM | Potency [15] 51.2 µM | Potency [4] 19.6 µM | Potency [6] 55.7 µM | Potency [16] 19.7 µM | Potency [8] 55.7 µM | Potency [18] 24.9 µM | Potency [19] 17.6 µM | Potency [12] 55.7 µM | Potency [13] 49.6 µM
inactive: activity change, positive = activation [5, 21] -72.5% | Potency [17] | Potency [14]

CCCCCCCCCCCCc1ccc(O)cc1
active: Potency [1] 24.5 µM | Potency [2] 56.6 µM | Potency [15] 45 µM | Potency [4] 54.5 µM | Potency [6] 49 µM | Potency [16] 43.6 µM | Potency [7] 54.9 µM | Potency [8] 49 µM | Potency [18] 38.9 µM | Potency [19] 38.9 µM | Potency [10] 49 µM | Potency [11] 15.5 µM | Potency [20] 49 µM | Potency [12] 13.8 µM | Potency [13] 19.5 µM
inactive: activity change, positive = activation [5, 21] -63.6% | Potency [17] | Potency [14]

CCCCCCOC(=O)c1ccc(O)cc1
inactive: Potency [1] | Potency [2] | Potency [4] | Potency [6] | Potency [17] | Potency [7] | Potency [9] | Potency [10] | Potency [14]
active: Potency [15] 89.9 µM and 101 µM | activity change, positive = activation [5, 21] 67.7% and 70.3% | Potency [16] 43.7 µM and 21.9 µM | Potency [18] 43.7 µM and 21.9 µM | Potency [19] 43.7 µM and 21.9 µM | Potency [11] 8.71 µM | Potency [13] 43.7 µM and 11 µM

NC(=O)NS(=O)(=O)c1ccc(N)cc1
inactive: Potency [1] | Potency [2] | Potency [3] | Potency [15] | Potency [6] | Potency [17] | Potency [7] | Potency [8] | Potency [18] | Potency [9] | max response [19] 2.7% | Potency [10] | Potency [11] | Potency [12] | Potency [13] | Potency [14]

CCCCCCCCS(=O)C(C)Cc1ccc2c(c1)OCO2 (stereo not given)
inactive: Potency [1] | Potency [2] | Potency [3] | Potency [6] | Potency [7] | Potency [8] | Potency [9] | Potency [10] | Potency [20] | Potency [13] | Potency [14]

Fc1ccc([C@@H]2CCNC[C@H]2COc2ccc3c(c2)OCO3)cc1
inactive: Potency [1] | Potency [2] | Potency [3] | Potency [15] | Potency [17] | Potency [18] | Potency [9] | Potency [10]
active: Potency [11] 23.9 µM | Potency [12] 26.8 µM | Potency [13] 26.8 µM

Oc1ccc2c(c1)-c1ccccc1C2
active: Potency [12] 49 µM | Potency [13] 49 µM
inactive: Potency [1] | Potency [2] | Potency [3] | Potency [15] | Potency [6] | Potency [17] | Potency [7] | Potency [18] | Potency [20] | Potency [14]

CC(=O)OCC(C)OC(C)=O (stereo not given)
inactive: Potency [1] | Potency [2] | Potency [3] | Potency [6] | Potency [16] | Potency [17] | Potency [7] | Potency [8] | Potency [18] | Potency [9] | max response [19] -0.171% | Potency [10] | Potency [11] | Potency [20] | Potency [12] | Potency [13] | Potency [14]

O=c1[nH]cnc2nc[nH]c12
inactive: Potency [1] | Potency [2] | Potency [3] | Potency [4] | activity change, positive = activation [5, 21] 9.65% [at 42.5 µM] | Potency [6] | Potency [16] | Potency [7] | Potency [8] | Potency [18] | Potency [9] | max response [19] 3.71% | Potency [10] | Potency [11] | Potency [13] | Potency [14]

CC(C)(C)CC(C)(C)c1ccc(OCCOCC[N+](C)(C)Cc2ccccc2)cc1
inactive: Potency [2] | activity change, positive = activation ([5]; at 42.5 µM (top of the series)) -58.4% | activity change, positive = activation ([5]; at 92.4 µM (top of the series)) -70.8% | Potency [17]
active: Potency [1] 19.5 µM and 9.52 µM | Potency [15] 101 µM and 49.2 µM | Potency [4] 6.85 µM and 5.96 µM | Potency [6] 48.9 µM and 9.52 µM | Potency [16] 12.3 µM and 9.52 µM | Potency [7] 24.5 µM and 9.52 µM | Potency [18] 24.5 µM and 21.3 µM | Potency [19] 9.76 µM and 8.49 µM | Potency [11] 48.9 µM and 19 µM | Potency [20] 34.6 µM and 9.52 µM | Potency [12] 38.9 µM and 15.1 µM | Potency [13] 24.5 µM and 10.7 µM
